Results filed as inconclusive are left out. A call without a number means that no potency is given here. Active and inactive are the calls of the source. Calls come from the whole dose curve; as a rule, active = well fitted curve in the direction sought with a large enough effect; inconclusive = small, poorly fitted or top-dose-only effect, or another doubt; inactive = no such curve, though single readings can be large; an effect the other way counts as inactive or inconclusive.
Assays:
[1] = biological target: Tyrosine-protein kinase Yes (Homo sapiens) (UniProt P07947); assay: qHTS for small molecule inhibitors of Yes1 kinase: Primary Screen (AID 686947); note: nearly all actives have a fitted effect of over 60% in size; note: potency is the fitted concentration of half-maximal effect
Sequence of Tyrosine-protein kinase Yes (Homo sapiens) (P07947 whole entry, looked up): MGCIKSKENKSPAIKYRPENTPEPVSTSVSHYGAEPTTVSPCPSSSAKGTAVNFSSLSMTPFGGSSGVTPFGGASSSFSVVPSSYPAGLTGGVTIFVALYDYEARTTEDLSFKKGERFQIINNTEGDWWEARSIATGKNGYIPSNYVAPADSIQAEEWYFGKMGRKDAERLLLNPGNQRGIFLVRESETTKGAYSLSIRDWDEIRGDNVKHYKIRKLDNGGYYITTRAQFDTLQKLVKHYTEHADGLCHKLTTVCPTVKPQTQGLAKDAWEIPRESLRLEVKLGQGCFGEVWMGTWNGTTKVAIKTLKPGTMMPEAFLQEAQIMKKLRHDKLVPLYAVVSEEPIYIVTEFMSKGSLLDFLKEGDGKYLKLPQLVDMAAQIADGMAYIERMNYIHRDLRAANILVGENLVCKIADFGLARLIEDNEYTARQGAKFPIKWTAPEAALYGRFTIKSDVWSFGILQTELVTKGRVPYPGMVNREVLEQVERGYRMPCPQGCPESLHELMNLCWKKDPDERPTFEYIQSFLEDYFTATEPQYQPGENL
How it was run: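 Yes1 (4 nM) preincubated 20 min with compound, then 60 min room-temperature reaction with 0.1 mM ATP and 0.3 mg/mL poly(E4Y) in pH 7.5 Tris, 10 mM MgCl2. ADP measured by ADP-Glo luminescence, normalised to enzyme/no-enzyme controls.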

[2] = qHTS for small molecule inhibitors of Yes1 kinase: Counter Assay (AID 686950);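 note: no kinase present so only ADP-Glo detection of a fixed ADP amount is tested; luminescence from ADP-Glo reporting ADP in a fixed ATP and ADP mixture; series mostly up to about 77 µM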
How it was run: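 Luminescence read-out from ADP-Glo quantifies a fixed ADP amount (0.02 mM ADP with 0.08 mM ATP) after 60 min at room temperature; signal is normalized between DMSO wells with ATP/ADP and with 0.1 mM ATP alone.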

SMILES | Potency [1] | outcome [2]
O=C1Nc2ccccc2C1=C1CCc2cc(O)ccc21 | 9.23 µM (active) | inactive
Cc1ccc(C(=O)NC2CCCCC2)cc1-c1ccc(C(=O)NCC2CC2)cc1 | inactive | inactive
Nc1nc(-c2ccc(F)cc2)c(-c2ccc3ncccc3n2)s1 | 0.463 µM (active) | inactive
COc1cc2ncn(-c3cc(OCc4cccs4)c(C(N)=O)s3)c2cc1OC | 1.84 µM (active) | inactive
Cc1ccc(-c2cc3c(NC(=O)C4CC4)ncnc3o2)cc1 | 0.733 µM (active) | inactive
c1ccc(-c2[nH]ncc2-c2ccnc(-c3ccc(OCCn4ccnc4)cc3)c2)nc1 | 4.63 µM (active) | inactive
NCc1ccc(-n2c(-c3nonc3N)nc3cnccc32)cc1 | inactive | inactive
N#Cc1ccc2c(-c3ccnc(NC4CC4)n3)c(-c3ccc(F)cc3)nn2c1 | 26 µM (active) | inactive
NC(=O)c1cc(-c2ccncc2)cc(-c2ccccc2)c1N | 0.519 µM (active) | inactive
Nc1ncnc2occ(-c3ccc(NC(=O)Nc4cc(C(F)(F)F)cc(C(F)(F)F)c4)cc3)c12 | 3.68 µM (active) | inactive
COc1cc(C=NNc2ncnc3c2cnn3Cc2ccccc2)ccc1O | 0.116 µM (active) | inactive
COc1ccc(-c2coc3ncnc(N)c23)cc1 | 11.6 µM (active) | inactive
CCS(=O)(=O)c1ccc(OC)c(Nc2ncc(-c3cccc(F)c3)o2)c1 | 0.146 µM (active) | inactive
CNC(=O)c1ncccc1Nc1nc(Nc2cc3c(cc2OC)CCCN3C(=O)CN(C)C)nc2[nH]ccc12 | inactive | inactive

From PubChem BioAssay (NCATS)
